Assay results: PubChem BioAssay AID2284381 (EPA ToxCast)
Results filed as inconclusive are left out. The source made the active and inactive calls. Rule for the calls: active = hit-call score of the fitted dose curve at least 0.9, where 1 is the maximum; inconclusive = response in the unintended direction; inactive = score below 0.9.

Test system: Japanese medaka Retinoid X Receptor beta (RXRb), gene 100125505
Assay: ATG_jmRXRb_EcoTox2: Attagene TRANS-FACTORIAL EcoTox-2 HepG2 Assay for Japanese medaka Retinoid X Receptor beta (RXRb)
Experimental: ATG_EcoTox2 is a cell-based, multiplexed assay created by modifying the existing Attagene TRANS-FACTORIAL system to include a panel of nuclear receptors from some or all the following species: human (Homo sapiens), african clawed frog (Xenopus laevis), rainbow trout (Oncorhynchus mykiss), japanese medaka (Oryzias latipes), and zebrafish (Danio rerio). The ECOTOX2-FACTORIAL format uses HepG2, a human liver cell line, with measurements taken at 24 hours after chemical dosing in a 24-well plate. ATG_jmRXRb_EcoTox2 is one of 29 assay components calculated in the ATG_EcoTox2 assay. It is designed to make measurements of mRNA induction, a form of inducible reporter, as detected with fluorescence intensity signals by Reverse transcription polymerase chain reaction (RT-PCR) and Capillary electrophoresis technology.The assay endpoint ATG_jmRXRb_EcoTox2 was analyzed in the positive analysis fitting direction relative to DMSO as the negative control and baseline of activity. Using a type of inducible reporter, measures of mRNA for gain-of-signal activity can be used to understand the reporter gene at the transcription factor-level as they relate to the gene RXRb. Furthermore, this assay endpoint can be referred to as a primary readout, because this assay has produced multiple assay endpoints where this one serves a reporter gene function. To generalize the intended target to other relatable targets, this assay endpoint is annotated to the nuclear receptor intended target family, where the subfamily is non-steroidal.
Human liver HepG2 cells are transiently transfected with multiple reporter transcription units (MRTUs) in 6-well plates using FuGene 6 reagent (Roche; 3 ml FuGene/1 mg DNA). The MRTU constructs are regulated by a cis-regulating element (promoter). Each RTU expresses a GAL4-UAS that regulates the transcription of a nearby target reporter gene sequence. A major difference between the CIS and TRANS system is that in CIS activities of endogenous TFs are measured, whereas the TRANS assay evaluates changes in activities of exogenous, chimeric NR-Gal4 proteins. […] At the end of 24 hour incubation, total RNA was isolated using TriZol reagent (Invitrogen). The isolated RNA is then reverse-transcribed using oligo(dT) primer and Mo-MLV reverse transcriptase (Invitrogen) with DNAse I (Ambion) treatment for 30 min. The one-tenth of the produced cDNA was amplified by PCR using Taq DNA polymerase (Invitrogen) and two reporter sequence-specific primers. The PCR products were fluorescently labeled by primer extension with 6-arboxyfluorescein (6-FAM) 5'-labeled reporter sequence-specific primer (2 min at 95 C, 20 s at 68 C and 10 min at 72 C) and these products were digested with 5U of HpaI (New England Biolabs) for 2h at 37 C. The fragments were purified using Qiaquick PCR columns (Qiagen), analyzed on an ABI 3130xL genetic analyzer (Applied Biosystems) with peak positions identified by using a set of X-rhodamine (ROX)-labeled MapMarker1000 molecular weight standards (BioVentures). The raw capillary electrophoresis data was processed using Attagraph software (Attagene).

Row | SMILES | outcome | AC50
1 | CC(C)(Oc1ccc(CCNC(=O)c2ccc(Cl)cc2)cc1)C(=O)O | inactive | –
2 | Cc1cccc(Nc2cc(Cl)nc(SCC(=O)O)n2)c1C | – | 27.4 µM (active)
3 | CC(c1cc2ccccc2s1)N(O)C(N)=O (stereo not given) | inactive | –
4 | C=C(c1ccc(C(=O)O)cc1)c1cc2c(cc1C)C(C)(C)CCC2(C)C | – | 0.00302 µM (active)
5 | CC(C)(Oc1ccc(C2CC2(Cl)Cl)cc1)C(=O)O (stereo not given) | inactive | –
6 | Cc1nc(-c2ccc(C(F)(F)F)cc2)sc1C(=O)NCc1ccc(OC(C)(C)C(=O)O)cc1 | inactive | –
7 | CN(CCOc1ccc(CC2SC(=O)NC2=O)cc1)c1ccccn1 (stereo not given) | – | 12.9 µM (active)
8 | CC(C)(Oc1ccc(Cl)cc1)C(=O)O | inactive | –
9 | C[C@@H]1C[C@H]2[C@@H]3CCC4=CC(=O)C=C[C@]4(C)[C@@]3(F)[C@@H](O)C[C@]2(C)[C@@]1(O)C(=O)COP(=O)(O)O | inactive | –
10 | Cc1ccc(C)c(OCCCC(C)(C)C(=O)O)c1 | – | 50 µM (active)
